Results filed as inconclusive are left out. A number with no mark means an inactive call. The source made the active and inactive calls. The call rests on the fitted dose curve; in most records, active means well fitted inhibition curve with a large enough effect in the signal ratio in the repeat runs (not every such curve was filed as active); inconclusive means weak or mixed curves, or effect the other way; inactive means no such curve, though single readings can be large or run the other way; the % refers to the signal ratio.
On the % scale 0 is the no-effect control and ±100 the full control effect.

Vitamin D3 receptor (Homo sapiens), sequence (P11473 whole entry, looked up): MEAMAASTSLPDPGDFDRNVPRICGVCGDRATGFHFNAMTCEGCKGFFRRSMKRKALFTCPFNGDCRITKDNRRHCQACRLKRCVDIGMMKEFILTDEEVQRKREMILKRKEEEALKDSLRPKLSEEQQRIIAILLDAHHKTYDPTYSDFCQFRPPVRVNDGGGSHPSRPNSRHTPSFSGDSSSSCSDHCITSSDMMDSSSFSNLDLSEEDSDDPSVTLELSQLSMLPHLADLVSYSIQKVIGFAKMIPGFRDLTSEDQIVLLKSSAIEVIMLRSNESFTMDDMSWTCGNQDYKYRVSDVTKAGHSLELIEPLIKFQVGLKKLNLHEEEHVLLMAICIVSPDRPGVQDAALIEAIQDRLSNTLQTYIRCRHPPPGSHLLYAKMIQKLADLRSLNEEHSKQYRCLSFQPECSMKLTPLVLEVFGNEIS

The assay has as its target Vitamin D3 receptor (Homo sapiens) (UniProt P11473). Kind of assay: qHTS assay to identify small molecule antagonists of the vitamin D receptor (VDR) signaling pathway (AID 743223). Particulars: VDR-UAS-bla HEK293T, beta-lactamase FRET ratio, 16 h; series mostly up to 61 µM. Summed up:
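Antagonist mode: compound added to VDR-bla cells alongside agonist 1alpha,25-dihydroxyvitamin D3 (3 nM final), incubation 16 h at 37C. Read-out is LiveBLAzer FRET fluorescence, 2 h at room temperature.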
Turning to `O=C(O)CNC(=O)CNC(=O)CNC(=O)CSC(=O)c1ccccc1`, the outcome was inactive.
Consider `[O]=[Mo](=[O])=[O]`, for which the outcome was inactive.
Take `C=C(C)c1cccc(C(C)(C)N=C=O)c1`: the outcome was inactive.
As to `COc1cc(OC)nc(O[C@H](C(=O)O)C(OC)(c2ccccc2)c2ccccc2)n1`, the result was inactive.
On to `O=C=NCC1CCCC(CN=C=O)C1` (stereo not drawn), for which the result was inactive.
Same read-out and setting: the same measure for `COS(=O)(=O)O`: “inactive”; for `CCCC(CC)c1ccccc1` (stereo not drawn): “inactive”.
In the case of `C=CCN1C[C@H](C(=O)N(CCCN(C)C)C(=O)NCC)C[C@@H]2c3cccc4[nH]cc(c34)C[C@H]21`, the result was inactive.
For the molecule `N[C@@H](Cc1ccc(O)cc1)C(=O)O`, the activity change, negative = inhibition was 1.57% [at 6.95 µM].
On to `Cc1c(Cl)cccc1Cl`, for which the result was inactive.
In the case of `CC(C)(C)NC[C@H](O)COc1cccc2c1CCCC2=O`, the outcome was inactive.
For the molecule `C=C(C)C1CC=C(C)C(=O)C1` (stereo not drawn), the outcome was inactive.
For the molecule `O=C1NC(c2ccccc2)(c2ccccc2)C(=O)N1COP(=O)(O)O`, the result was inactive.
Turning to `C=C(C)[C@@H]1CC=C(C)C(=O)C1`, the result was inactive.
`CN(C)CCCO[C@@H]1[C@H]2OC(C)(C)O[C@H]2O[C@@H]1C(O)CO` (stereo partly drawn): the outcome was inactive.
Still for that read-out and setting: the same measure for `CCCCCC/C=C/C(=O)OC`: “inactive”.
With `OC1OCCOC1O` (stereo not drawn), the outcome was inactive.
In the case of `CC(=O)OCC(=O)Nc1cc(C#N)cc(NC(=O)COC(C)=O)c1Cl`, the result was inactive.

Values taken from PubChem BioAssay (Tox21).
